Source: PubChem BioAssay (National Center for Advancing Translational Sciences (NCATS))
Rows were chosen to be rich in hits. Some 21% of all compounds tested hit in one or more screens of this group.
Shiga toxin inh – inhibitors of Shiga toxin in Vero cells | Vero cells, Shiga toxin protein synthesis inhibition reporter | inhibition, % at 38.7 µM | hit rate 9.2% among 290,000; in the data active means inhibition mostly above about 28%, no sharp cut-off; inactive means mostly below about 43%
CHX counter – counter-screen for Shiga toxin inhibitors: cycloheximide protein synthesis inhibition; cell reporter, cycloheximide protein synthesis inhibition counterscreen; max response, %; hit rate 12% among 300,000; AID 2314; in the data active means max response mostly above about 13%, no sharp cut-off; inactive means mostly below about 14%; further: read at 38.3 µM for the half of the compounds with a filed dose
Pf growth 48h – inhibits P. falciparum growth in the first generation, 48 h; AID 504832; Potency, µM (series often up to 28.7 µM), hits mostly inhibitors; hit rate 5.9% among 310,000; P. falciparum luciferase growth in erythrocytes, 48 h
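Erythrocytes infected with P. falciparum carrying an integrated firefly luciferase reporter (2% hematocrit, 0.1% parasitemia final) were exposed to compounds in RPMI 1640 with 0.5% Albumax at 37 C, 5% CO2. Growth inhibition was scored as reduced luminescence.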
SARS PLpro yeast – blocks SARS-CoV papain-like protease in a yeast assay; S. cerevisiae expressing SARS-CoV PLpro, growth rescue; Potency, µM (doses to about 32.9 µM), usual class: activators; hit rate 0.19% among 330,000; calls by dose curve; further: nearly all actives have a fitted effect of over 55% in size
Pf growth 96h – inhibits malaria parasite growth, 96 h. hit rate 6.9% among 320,000. P. falciparum luciferase reporter growth, 96 h. Potency, µM (highest dose often 28.7 µM), actives largely listed as inhibitors
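P. falciparum expressing integrated firefly luciferase grown in erythrocytes (2% hematocrit, 0.05% parasitemia final) with compounds for 96 hours at 37 C, 5% CO2. Growth inhibition read as loss of luminescence after adding luciferase detection reagent.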
NS1 inh – blocks influenza NS1 protein function. Potency, µM (doses to about 46.1 µM). hit rate 0.4% among 270,000. AID 2326; calls by dose curve; further: actives are rising curves; nearly all actives have a fitted effect of over 50% in size
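OD600 was taken as the measure of yeast growth restored by compound in an NS1-expressing S. cerevisiae strain. Cells had been washed out of glucose medium and diluted 1:100 into galactose -URA medium, pH 6.0.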
A number is an active result; 0 = inactive; ? = inconclusive; - = not tested or not shown. Unless noted, the call rests on the fitted dose curve; in most records, active means well fitted inhibition curve with a large enough effect; inconclusive means small, poorly fitted or top-dose-only effect, or another doubt; inactive means no such curve, though single readings can be large or run the other way.

SMILES	Shiga toxin inh	CHX counter	Pf growth 48h	SARS PLpro yeast	Pf growth 96h	NS1 inh
CC(C)c1onc(C(=O)NCc2ccc(Cl)cc2)c1[N+](=O)[O-]	0	0	?	0	0	0
CCN(CC)S(=O)(=O)c1ccc(C(=O)NCC2CCCCC2)cc1	0	0	0	0	?	0
Cc1ccccc1C1=NC(C(F)(F)F)(C(F)(F)F)c2c(n(C)c(=O)n(C)c2=O)N1	109	61	?	0	?	0
COc1cc(-c2nc(-c3ccccn3)no2)cc(OC)c1OC	80.8	17.3	0	0	0	0
CCC(CC)C(=O)c1c[nH]c(C(=O)NCCCN2CCOCC2)c1	0	0	0	0	0	0
CC(C)(C)c1ccc(C(=O)N2CCN(c3nc4ccccc4o3)CC2)cc1	0	0	-	0	0	0
CCOc1ccc(CSCCNC(=S)Nc2ccc(OC)cc2)cc1	0	0	8.3µM	0	?	0
Cc1ccc([N+](=O)[O-])cc1-c1ccc(/C=C(\C#N)c2[nH]nc(N)c2C#N)o1	0	20	?	0	0	?
CC12CCC(C(=O)Nc3ccc(Br)cn3)(OC1=O)C2(C)C (stereo not given)	0	0	?	0	0	0
COc1ccc(CCn2c(=S)[nH]c3ccc(N4CCOCC4)cc3c2=O)cc1OC	0	0	10µM	0	?	-
CCOC(=O)c1cnc2c(C)cccc2c1NCCc1ccc(OC)c(OC)c1	0	0	?	0	4.15µM	0
CN(C(=O)c1ccccc1F)C(c1ccccc1)c1ccccc1	0	0	?	0	?	0
Cc1cc(C(=O)COC(=O)c2cccnc2Cl)c(C)n1CC1CCCO1 (stereo not given)	0	0	0	0	0	0
Nc1c(S(=O)(=O)c2ccccc2)c2nc3ccccc3nc2n1/N=C/c1ccco1	0	0	?	0	?	0
O=C(C1CCN(S(=O)(=O)c2ccc(F)cc2)CC1)N1CCOCC1	0	0	0	0	7.4µM	?
O=C1c2ccccc2NC(c2cccc([N+](=O)[O-])c2)N1O (stereo not given)	0	0	?	0	8.3µM	0
CN(C)c1ccc(NC(=O)CN2CCN(CC(=O)Nc3ccc(F)cc3)CC2)cc1	0	19	0	0	0	0
N#Cc1ccc(NC(=O)COc2ccc(-n3cnnn3)cc2)cc1	-	-	-	0	-	-
O=C(C(=O)N1CCCCCC1)c1c[nH]c2ccccc12	0	0	0	0	0	0
CC1(C)CC(C)(c2ccc(O)cc2O)N(c2ccc3ccccc3c2)C(=S)N1 (stereo not given)	0	0	?	0	?	0
CCOc1ccc(NC(=O)c2nc(S(=O)(=O)Cc3ccccc3F)ncc2Cl)cc1	0	0	-	-	-	-
Cc1occc1C(=O)N/N=C/C(Br)=C/c1ccccc1	86	39	0	0	?	-
Cc1nc2ccc(NC(=S)N3CCCC3)cc2nc1C	0	0	0	0	?	0
CCCCNc1cnn(-c2ccccc2)c(=O)c1Cl	75	33	0	0	?	-
COc1ccccc1NC(=O)Nc1nc(CC(=O)N2CCN(c3ccccc3)CC2)cs1	-	-	11.7µM	0	?	-
SMILES	Shiga toxin inh	CHX counter	Pf growth 48h	SARS PLpro yeast	Pf growth 96h	NS1 inh
CC(=O)c1cccc(S(=O)(=O)Nc2ccccc2N2CCOCC2)c1	-	-	-	0	-	-
O=C(Cc1n[nH]c(=O)c2ccccc12)Nc1cccc(S(=O)(=O)N2CCCCCC2)c1	-	-	9.3µM	0	?	-
CC(C)c1ccc2[nH]c3c(c2c1)[C@@H]1CCN2C(=O)CCC[C@H](C3)[C@H]12	35	22	0	0	?	0
COc1cc(N2CCCC2)c(OC)cc1/C=c1/sc2nc3ccccc3n2c1=O	0	0	0	0	0	0
Cc1ccc([N+](=O)[O-])cc1S(=O)(=O)Nc1ccc(C(=O)N2CCN(C(=O)c3ccco3)CC2)cc1	-	-	?	0	?	-
COC(=O)c1ccc(CNC(=O)COC(=O)c2ccccc2-c2ccccc2)cc1	-	-	?	0	0	-
COc1ccc(-c2nnc(SCc3ccccc3)n2N)cc1	60.8	44.0	0	0	0	0
Nc1nc(CSC(=S)N2CCOCC2)nc(Nc2ccccc2)n1	94.5	54.1	0	0	0	0
COc1ccc(C(=O)NCCc2nnc(SCC(=O)Nc3ccccc3F)n2C)cc1	0	0	0	0	?	0
Cc1cc(C)c2ccc(/C=N/O)nc2c1O	0	0	0	0	0	0
